# Measurements taken from the supplement of paper PMC11417369.
# ± gives the standard deviation of the averaged measurements. In all, about 25,000 sequences were measured (“ln(normalized median fluorescence intensity)”: median about 7.9, highest 2% from about 11 on). The entries come from a sample that favours the highest values as a whole.
# Tested on: PfAP2-I AP2 domain 3 (GST-tagged)
# Assay: gcPBM binding intensity (ln(normalized median fluorescence intensity)); higher = stronger DNA binding
# Procedure, shortened: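 Binding intensity values are the highest Masliner-normalised natural-log median intensity among replicate spots of either probe orientation. The binding step lasted 1 h in 1× PBS with 1% milk, 0.2 mg/ml BSA, 0.5% salmon testes DNA and 0.03% Triton X-100, using GST-tagged P. falciparum DNA-binding domains expressed in E. coli on an Agilent 4 × 180k array of primer-extended double-stranded 36-bp intergenic genomic probes plus negative controls. Alexa488 anti-GST antibody and a 488 nm scan detected bound protein.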
row,Sequence,gcPBM binding intensity (ln)
1,TATAAACCTTTTTGCACGCACACAAAAAAAAAATAA [CACACA_site168],9.99 ± 0.46
2,TGAGCACAAATACAGGTGCATATAAAATATATGACG,10.3 ± 0.3
3,ATGAAACAGTAACATTGTACTTTTACAAAAAAATAA [XGTACX_site806],7.7 ± 0.33
4,TTTTTAAAAAAACATACACACAAAAAAAAAAAAAAA [CACACA_site3935],8.11 ± 0.67
5,TTTTTGTTACCTATTGTGCACTTCATATAAATTAAA,11.3 ± 0.35
6,AATATTTATAAATTTACACACACACCGGTGAACATA [CACACA_site8579],7.79 ± 0.57
7,TATTCGTGCAATAATGGTACACTTATAAATTATTCA [XGTACX_site1430],10.7 ± 0.71
8,AATCATTTATTGATGGTGCAATATACCATCTAATGA [GTGCAC_site9440],11.4 ± 0.76
9,AAAATATAATATATTGCACACAAAAAGTGAATTATT [CACACA_site8489],10 ± 0.62
10,TATATTATATATATGTGTACATATAAATGTAACAAA [XGTACX_site5025],7.67 ± 0.34
11,AATATAAGGATATATACACACATAAATACATACATA [CACACA_site7859],7.67 ± 0.59
12,AAAAAAAAAAAAAAAGTGCATATATAAATATTGTAT [GTGCAC_site9459],10.1 ± 0.18
13,GAAATAAATATAATATATATATATATATATATATGT [TGCATGCA_negctrl_site216],8.25 ± 0.38
14,TTCATATATTATTATGCATGTTCATAAATTATCTAA [TGCATGCA_site896],7.88 ± 0.58
15,ACACATACATACATATGTACATATATACATATATAC [XGTACX_site5559],8.45 ± 0.83
16,TAAATATATAAACACACACACATTAATACAGATATT [CACACA_site5851],7.72 ± 0.54
17,GTAATATCAATATAAAGTACACACTATAGTATGTAT [XGTACX_site4714],7.66 ± 0.49
18,ATAATTATATGGCTAGCACACAATAAATAATTATAT [CACACA_site3815],7.92 ± 0.42
19,ATAACAAAATGAAGAGTGCATTACCAAGTGGGTAAA [GTGCAC_site9450],10.93 ± 0.014
20,AAAATAAATAAATATACACACCATATATATATTTTT [CACACA_site5573],7.61 ± 0.39
21,AATATATTGCACCATTGGACCTGAATAATTCTTCCA [CACACA_negctrl_site1071],11.8 ± 0.81
22,TATATTCTTTATAGGTGTACTTAATAAATAAAAAAT [XGTACX_site5378],8.11 ± 0.23

row,Sequence,gcPBM binding intensity (ln)
1,TTTTAAAGAAAATATTTTATCATTATTTTTTGTACT [CACACA_negctrl_site1648],7.41 ± 0.57
2,AAAATAAAATAAAAGTGTACGTTTTAAGAACATTGA [XGTACX_site2382],7.76 ± 0.48
3,TCCATATGCAAACTGGTGCACAAGTAGCTTTTATAT,11.15 ± 0.028
4,TTCTTTATATACAAACCAAAATATTATGTATAATAA [CACACA_negctrl_site15],7.62 ± 0.33
5,TAATATACATATATATGTACATATATATATATATAT [XGTACX_site2684],9.09 ± 0.47
6,TTATTATAATCATTAGTGCATATATTATTTTTATAT,9.795 ± 0.049
7,TTTAGTGAGTTTGTTGTGCACTGAAAAAATTACAAT,11.1 ± 0.18
8,TGTAATGTTTACAACACACAAATTATAAATACAAAA [CACACA_site5047],7.67 ± 0.59
9,TATGAATGGTTAAGTACACACATATTAATATAGGTA [CACACA_site7606],7.79 ± 0.49
10,AAAGTGTTAACCTAATCTTTAGTTTTTAAACAATAT [CACACA_negctrl_site841],7.49 ± 0.59
11,ATATATTGCACTTTTTGTACATAATGAAAAATTTTT [XGTACX_site8223],11.5 ± 1
12,ATATAGAAAATGCATACACACTTTATAAATATATTT [CACACA_site6553],7.92 ± 0.53
13,AATATTATATATATGGGTACTAATTCCTTTAATTTC [XGTACX_site102],7.45 ± 0.53
14,TATAATATGACAAGAAGTACATATATTTACATATAT [XGTACX_site1571],7.54 ± 0.29
15,TAATAATTTTATAAAGTGCATAAAAATAAAAATTTT,10.6 ± 0.36
16,AACAACAACTAATATGCACACATTTAAAAACAAAAT [CACACA_site2440],9.42 ± 0.26
17,TAGATATATAAATACACACACATACACAAAAAAAAA [CACACA_site7652],8.21 ± 0.45
18,GAACTTTACAACCCAACACACAAAAAAGAAAAGAAA [CACACA_site1717],7.87 ± 0.46
19,AATATAATTATATGTGGTACAGAAATAATATAAAAT [XGTACX_site2366],8.22 ± 0.52
20,AAGTTTAAAATCTTTGCACACATATAAATAAATATA [CACACA_site2554],8.94 ± 0.12
21,TATGAACTTTTGGGGGTGCCTTAAAATGTATATTCT,11.2 ± 0.53
22,AGAATTTTATTATATTGTACTTTTTATAAACCTTGT [XGTACX_site7495],7.7 ± 0.71

row,Sequence,gcPBM binding intensity (ln)
1,AATATAAGTTTATTAGTGCACAGATAAATATATATT [GTGCAC_site9784],11.4 ± 0.23
2,AAATGTGCATTATGTTGTACAGTCGAAATTTTTTTT [XGTACX_site3812],11.1 ± 0.62
3,TAAATTTATATATAGGTGCGCAATTTGATAATAGTT [GTGCAC_site9783],9.82 ± 0.19
4,TCAATTTGGAACGGTATGCACTAATTTTATATTTTT,9.02 ± 0.19
5,GTCAACTTGTGATAAGTGCATATATATAATAAAATG,9.875 ± 0.078
6,TTCAAAAGATATATCGTGCACATATATATGATGAAA,11.155 ± 0.007
7,AACATATTGGATTTAGTGCACATATATATCATAATA,11.5 ± 0.29
8,AAAAAAAAAAAATACGTGCACTATGATATATTATAT,11.4 ± 0.36
9,ATATATTTATAATACACATGCAATGATATAATATAT [TGCATGCA_site20],8.43 ± 0.75
10,AAATTAGACTATAATACACACATAAAAAAAAAATCA [CACACA_site7672],7.79 ± 0.4
11,TATTAACAAATTTATGTGCACTGAGGACAAATATAT,10.96 ± 0.085
12,GAAAATATTATAGCACCACACACTTATTTTATATAT [CACACA_site2265],10.5 ± 0.71
13,TATATATGCATATACATACACACATAACACATACGT [CACACA_site3833],8.24 ± 0.39
14,GATGTTTCTATTTTAGTGCATTTTAAATAAATAAAT,10.4 ± 0.12
15,TATAATAACAATTTAGTGCATATAATAATATTTTAT,10 ± 0.19
16,TATTTTGCAAAATGTGCATGTTGTGTATTATGTGAC [TGCATGCA_site59],8.97 ± 0.51
17,TATATTTATTATAACACACACATATAAATATTATAG [CACACA_site6726],7.95 ± 0.48
18,AGTGACACCAAAGGGGTGCAATGAAATTAAAAATAT,10.7 ± 0.24
19,CATAAAAATGGATACACACACATAATATATATATAT [CACACA_site3619],9.08 ± 0.11
20,AAAAACAAAATTTGGAGTACAGTTATAATATTATTA [XGTACX_site5245],8 ± 0.24
